From the supplement of paper PMC10849652 come the findings set out here.

The full data set covers some 7,900 targets. This sample favours those with a hit. About 0.6% of all pairs of compound and target were hits.

UniProt P48449, sequence (P48449 whole entry, looked up): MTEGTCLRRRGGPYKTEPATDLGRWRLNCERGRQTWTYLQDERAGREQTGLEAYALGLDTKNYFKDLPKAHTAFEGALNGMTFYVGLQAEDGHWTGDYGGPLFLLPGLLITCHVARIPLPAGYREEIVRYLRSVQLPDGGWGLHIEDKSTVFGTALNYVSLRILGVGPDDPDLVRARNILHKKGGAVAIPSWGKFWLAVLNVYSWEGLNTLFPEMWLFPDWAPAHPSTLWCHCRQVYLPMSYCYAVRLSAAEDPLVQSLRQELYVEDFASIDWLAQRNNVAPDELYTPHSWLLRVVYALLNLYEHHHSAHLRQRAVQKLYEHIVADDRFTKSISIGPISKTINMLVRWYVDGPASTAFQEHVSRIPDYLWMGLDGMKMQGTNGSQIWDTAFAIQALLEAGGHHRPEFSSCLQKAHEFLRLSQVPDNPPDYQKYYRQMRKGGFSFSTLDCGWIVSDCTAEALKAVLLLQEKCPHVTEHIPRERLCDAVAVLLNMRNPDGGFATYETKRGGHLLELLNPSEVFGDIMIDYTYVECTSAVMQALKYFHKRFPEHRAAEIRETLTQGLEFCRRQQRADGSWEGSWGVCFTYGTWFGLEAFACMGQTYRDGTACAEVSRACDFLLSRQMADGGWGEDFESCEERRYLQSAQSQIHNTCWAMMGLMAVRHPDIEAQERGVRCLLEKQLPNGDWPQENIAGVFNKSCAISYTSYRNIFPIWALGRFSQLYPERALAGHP
UniProt O43766, sequence (O43766 whole entry, looked up): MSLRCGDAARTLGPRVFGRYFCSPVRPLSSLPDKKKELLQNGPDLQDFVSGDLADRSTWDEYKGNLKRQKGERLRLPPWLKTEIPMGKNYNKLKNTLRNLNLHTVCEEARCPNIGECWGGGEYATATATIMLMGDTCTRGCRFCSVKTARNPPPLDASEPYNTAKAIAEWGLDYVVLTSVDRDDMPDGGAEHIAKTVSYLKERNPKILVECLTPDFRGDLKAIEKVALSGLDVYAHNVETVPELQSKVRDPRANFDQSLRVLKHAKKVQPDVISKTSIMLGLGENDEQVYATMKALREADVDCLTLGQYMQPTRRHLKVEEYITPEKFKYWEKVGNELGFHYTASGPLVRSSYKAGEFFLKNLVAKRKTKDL
UniProt P01116, sequence (P01116 whole entry, looked up): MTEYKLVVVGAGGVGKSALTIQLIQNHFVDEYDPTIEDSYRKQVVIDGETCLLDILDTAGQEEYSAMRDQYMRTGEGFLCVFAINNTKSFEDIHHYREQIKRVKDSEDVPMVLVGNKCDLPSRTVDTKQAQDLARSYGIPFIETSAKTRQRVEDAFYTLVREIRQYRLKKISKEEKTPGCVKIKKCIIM
UniProt Q9Y496, sequence (Q9Y496 whole entry, looked up): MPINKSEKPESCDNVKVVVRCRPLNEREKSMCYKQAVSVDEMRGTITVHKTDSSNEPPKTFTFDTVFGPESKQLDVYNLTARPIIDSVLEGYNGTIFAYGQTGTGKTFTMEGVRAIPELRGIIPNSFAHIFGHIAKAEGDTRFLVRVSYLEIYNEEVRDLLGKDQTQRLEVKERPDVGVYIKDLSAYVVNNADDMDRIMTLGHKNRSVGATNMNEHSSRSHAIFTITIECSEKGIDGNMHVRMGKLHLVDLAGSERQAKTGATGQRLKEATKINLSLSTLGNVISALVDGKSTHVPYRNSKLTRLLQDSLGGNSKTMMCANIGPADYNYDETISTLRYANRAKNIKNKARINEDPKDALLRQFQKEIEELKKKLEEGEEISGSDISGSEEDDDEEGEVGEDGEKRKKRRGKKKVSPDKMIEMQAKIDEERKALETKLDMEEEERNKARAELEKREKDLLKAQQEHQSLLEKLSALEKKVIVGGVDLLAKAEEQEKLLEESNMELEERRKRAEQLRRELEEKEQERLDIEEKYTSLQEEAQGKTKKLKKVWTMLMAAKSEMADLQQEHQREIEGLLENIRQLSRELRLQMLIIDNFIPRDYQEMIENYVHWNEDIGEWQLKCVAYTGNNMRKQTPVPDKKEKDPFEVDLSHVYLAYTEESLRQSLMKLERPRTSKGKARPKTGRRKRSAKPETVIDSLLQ
UniProt Q16891, sequence (Q16891 whole entry, looked up): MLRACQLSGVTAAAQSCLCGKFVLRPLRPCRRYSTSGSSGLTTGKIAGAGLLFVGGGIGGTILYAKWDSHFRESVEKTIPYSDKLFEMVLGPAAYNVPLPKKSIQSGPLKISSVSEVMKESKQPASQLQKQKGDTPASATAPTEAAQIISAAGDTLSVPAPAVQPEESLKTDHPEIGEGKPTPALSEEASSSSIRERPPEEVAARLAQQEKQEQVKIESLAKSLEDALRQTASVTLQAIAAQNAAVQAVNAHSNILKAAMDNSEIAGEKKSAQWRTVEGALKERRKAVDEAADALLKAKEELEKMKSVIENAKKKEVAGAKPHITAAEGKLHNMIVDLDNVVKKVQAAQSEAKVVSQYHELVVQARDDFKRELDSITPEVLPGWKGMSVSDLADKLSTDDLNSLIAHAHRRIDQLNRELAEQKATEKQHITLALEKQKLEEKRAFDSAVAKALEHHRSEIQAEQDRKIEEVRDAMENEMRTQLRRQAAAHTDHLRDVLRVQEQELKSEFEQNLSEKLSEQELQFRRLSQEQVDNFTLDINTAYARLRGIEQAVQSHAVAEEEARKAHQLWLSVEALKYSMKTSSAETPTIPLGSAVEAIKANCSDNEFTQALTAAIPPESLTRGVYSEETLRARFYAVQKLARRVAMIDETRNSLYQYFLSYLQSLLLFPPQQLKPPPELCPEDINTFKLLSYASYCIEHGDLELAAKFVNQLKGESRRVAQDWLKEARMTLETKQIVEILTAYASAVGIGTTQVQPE
UniProt Q14624, sequence (Q14624 whole entry, looked up): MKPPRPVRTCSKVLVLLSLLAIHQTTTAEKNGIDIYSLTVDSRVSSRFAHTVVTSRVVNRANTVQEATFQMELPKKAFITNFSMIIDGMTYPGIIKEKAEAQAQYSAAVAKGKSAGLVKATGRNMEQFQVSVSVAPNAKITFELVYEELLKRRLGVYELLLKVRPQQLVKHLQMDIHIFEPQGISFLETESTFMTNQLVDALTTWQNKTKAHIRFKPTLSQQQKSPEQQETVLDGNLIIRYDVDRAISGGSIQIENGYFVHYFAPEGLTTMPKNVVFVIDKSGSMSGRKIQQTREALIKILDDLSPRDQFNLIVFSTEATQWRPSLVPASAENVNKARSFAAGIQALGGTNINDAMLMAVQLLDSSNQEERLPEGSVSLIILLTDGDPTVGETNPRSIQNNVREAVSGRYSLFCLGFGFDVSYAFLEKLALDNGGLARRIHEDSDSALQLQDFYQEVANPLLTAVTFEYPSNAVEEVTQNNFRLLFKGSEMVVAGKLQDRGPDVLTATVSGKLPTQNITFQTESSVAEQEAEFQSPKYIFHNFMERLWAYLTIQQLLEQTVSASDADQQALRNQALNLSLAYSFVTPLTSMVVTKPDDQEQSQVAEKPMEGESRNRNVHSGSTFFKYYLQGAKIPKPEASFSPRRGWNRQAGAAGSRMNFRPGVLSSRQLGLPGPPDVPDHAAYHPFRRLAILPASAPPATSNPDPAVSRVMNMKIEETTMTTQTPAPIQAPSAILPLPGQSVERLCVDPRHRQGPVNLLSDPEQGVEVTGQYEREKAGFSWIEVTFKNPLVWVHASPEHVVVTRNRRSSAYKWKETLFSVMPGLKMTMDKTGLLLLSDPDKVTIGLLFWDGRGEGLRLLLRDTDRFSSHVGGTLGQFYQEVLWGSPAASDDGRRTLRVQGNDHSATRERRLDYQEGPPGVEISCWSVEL
UniProt P32019, sequence (P32019 whole entry, looked up): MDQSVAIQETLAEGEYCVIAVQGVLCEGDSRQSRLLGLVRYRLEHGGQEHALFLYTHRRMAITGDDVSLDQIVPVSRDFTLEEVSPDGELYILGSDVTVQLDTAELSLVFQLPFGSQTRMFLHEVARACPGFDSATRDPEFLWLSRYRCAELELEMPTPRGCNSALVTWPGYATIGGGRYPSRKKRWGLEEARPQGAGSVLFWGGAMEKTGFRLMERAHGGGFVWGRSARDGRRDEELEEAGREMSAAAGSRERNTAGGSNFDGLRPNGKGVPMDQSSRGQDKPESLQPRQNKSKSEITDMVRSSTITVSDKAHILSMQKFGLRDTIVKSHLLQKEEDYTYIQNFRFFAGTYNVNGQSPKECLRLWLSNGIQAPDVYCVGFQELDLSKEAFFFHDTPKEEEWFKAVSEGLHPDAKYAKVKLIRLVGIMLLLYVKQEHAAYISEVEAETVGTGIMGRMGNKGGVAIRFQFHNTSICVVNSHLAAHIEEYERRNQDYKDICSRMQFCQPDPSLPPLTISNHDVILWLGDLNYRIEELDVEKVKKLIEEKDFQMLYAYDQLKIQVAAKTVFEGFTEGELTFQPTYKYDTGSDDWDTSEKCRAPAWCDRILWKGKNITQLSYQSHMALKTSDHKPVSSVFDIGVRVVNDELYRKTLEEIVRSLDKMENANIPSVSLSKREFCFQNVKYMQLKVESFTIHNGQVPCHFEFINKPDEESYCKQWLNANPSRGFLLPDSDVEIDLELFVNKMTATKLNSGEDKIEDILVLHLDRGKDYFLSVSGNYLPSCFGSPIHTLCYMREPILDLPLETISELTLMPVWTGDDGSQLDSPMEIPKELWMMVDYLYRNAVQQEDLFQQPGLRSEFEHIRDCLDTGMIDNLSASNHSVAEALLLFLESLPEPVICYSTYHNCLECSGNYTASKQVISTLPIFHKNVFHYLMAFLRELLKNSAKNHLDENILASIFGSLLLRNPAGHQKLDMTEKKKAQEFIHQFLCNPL
UniProt Q8WV07, sequence (Q8WV07 whole entry, looked up): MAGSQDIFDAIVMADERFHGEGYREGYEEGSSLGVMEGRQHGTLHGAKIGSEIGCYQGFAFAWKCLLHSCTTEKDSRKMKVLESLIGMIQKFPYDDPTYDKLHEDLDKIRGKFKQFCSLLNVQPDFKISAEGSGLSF

Compound in the test: C1=CC2=NC=CN=C2C=C1/C=C/3\C(=O)NC(=O)S3
In words: log2 fold change, soluble protein after heating vs DMSO (PISA); higher = thermal stabilisation; K562 cells, 10 uM, 30 min; active = over 0.2 and 3.5 SD of the protein, either way, in both replicates (recomputed). In short, it runs like this:
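For each measurement, 10 μM compound was applied for 30 min to K562 cells at 2×10^6 cells/mL. Aliquots were heated for 3 min across 48°C-58°C, pooled, and extracted in PBS with 0.5% NP-40 at 4°C; the supernatant after 21,000xg for 90 min was soluble protein. This was quantified by TMTpro 16plex LC-MS/MS with channel sums equalised, and thermal stability was reported relative to control samples from duplicates, on a log2 fold-change scale.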
Take KPNA6 (UniProt O60684): the log2 fold change was 0.059 (inactive).

For the target KDM3B (UniProt Q7LBC6), the log2 fold change was 0.043 (inactive).

Regarding LMBRD2 (UniProt Q68DH5), the log2 fold change is 0.038 (inactive).

Regarding ME2 (UniProt P23368), the log2 fold change is -0.024 (inactive).

On to ILKAP (UniProt Q9H0C8), for which the log2 fold change is 0.011 (inactive).

On to MFN2 (UniProt O95140), for which the log2 fold change is 0.008 (inactive).

On to INPP5B (UniProt P32019), for which the log2 fold change is -0.018 (inactive).

As for LARP1 (UniProt Q6PKG0), the log2 fold change was -0.001 (inactive).

For the target MIER1 isoform 12 (UniProt Q8N108), the log2 fold change is 0.014 (inactive).

Take L2HGDH (UniProt Q9H9P8): the log2 fold change was 0.01 (inactive).

With KRAS isoform 2 (UniProt P01116), the log2 fold change was 0.019 (inactive).

On to LTO1 (UniProt Q8WV07), for which the log2 fold change is 0.089 (inactive).

Take MFN1 (UniProt Q8IWA4): the log2 fold change is 0.347 (inactive).

In the case of IKZF1 (UniProt Q13422), the log2 fold change was 0.019 (inactive).

Take MAP3K7 (UniProt O43318): the log2 fold change was -0.031 (inactive).

As for KIF3A (UniProt Q9Y496), the log2 fold change is 0.034 (inactive).

For IMMT isoform 4 (UniProt Q16891), the log2 fold change is 0.011 (inactive).

Turning to LDLR (UniProt P01130), the log2 fold change was 0.025 (inactive).

As to LMNA (UniProt P02545), the log2 fold change is 0.035 (inactive).

MAGI1 (UniProt Q96QZ7): the log2 fold change was 0.018 (inactive).

For MAP3K4 isoform 2 (UniProt Q9Y6R4), the log2 fold change was -0.017 (inactive).

Consider IWS1 (UniProt Q96ST2), for which the log2 fold change is 0.022 (inactive).

Consider INTS5 (UniProt Q6P9B9), for which the log2 fold change is 0.097 (inactive).

As to KLHDC4 (UniProt Q8TBB5), the log2 fold change is -0.123 (inactive).

In the case of LSS (UniProt P48449), the log2 fold change was 0.069 (inactive).

Turning to MAN2B2 (UniProt Q9Y2E5), the log2 fold change was 0.025 (inactive).

Consider KHDC4 (UniProt Q7Z7F0), for which the log2 fold change is 0.084 (inactive).

Regarding MCCC2 (UniProt Q9HCC0), the log2 fold change is 0.011 (inactive).

With MAPKAPK5 (UniProt Q8IW41), the log2 fold change was 0.052 (inactive).

Take JMJD6 isoform 3 (UniProt Q6NYC1): the log2 fold change is 0.03 (inactive).

As for LARP4B (UniProt Q92615), the log2 fold change was -0.03 (inactive).

Regarding LEO1 (UniProt Q8WVC0), the log2 fold change was 0.007 (inactive).

KDM1A isoform 2 (UniProt O60341): the log2 fold change is -0.015 (inactive).

MFSD5 isoform 2 (UniProt Q6N075): the log2 fold change is 0.038 (inactive).

Turning to ITIH4 (UniProt Q14624), the log2 fold change was -0.039 (inactive).

LARP4 isoform 4 (UniProt Q71RC2): the log2 fold change was 0.002 (inactive).

In the case of LTV1 (UniProt Q96GA3), the log2 fold change is 0.013 (inactive).

As for LIAS (UniProt O43766), the log2 fold change was 0.007 (inactive).
